# Values without a mark were called inactive. Inconclusive results are not listed. Where a call stands in place of a potency, no number is given. Calls of active or inactive are those of the source. Unless noted, calls come from the whole dose curve.
# Experiments:
# [1] = qHTS assay to identify small molecules that stimulate interleukin-8 (IL-8) secretion (AID 651758; active = well fitted activation curve with a large enough effect in the signal ratio; the % refers to the signal ratio)
# Method in brief: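 THP-1, 2000 cells/well; cpd 16 h, 37 C; add cryptate + XL665 anti-IL-8 Abs; RT 1-3 h; TR-FRET read.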
# [2] = molecular target: Bile acid receptor (Homo sapiens) (UniProt Q96RI1); test: qHTS assay for small molecule antagonists of farnesoid X receptor signaling (AID 588526)
# Bile acid receptor (Homo sapiens), sequence (Q96RI1 whole entry, looked up): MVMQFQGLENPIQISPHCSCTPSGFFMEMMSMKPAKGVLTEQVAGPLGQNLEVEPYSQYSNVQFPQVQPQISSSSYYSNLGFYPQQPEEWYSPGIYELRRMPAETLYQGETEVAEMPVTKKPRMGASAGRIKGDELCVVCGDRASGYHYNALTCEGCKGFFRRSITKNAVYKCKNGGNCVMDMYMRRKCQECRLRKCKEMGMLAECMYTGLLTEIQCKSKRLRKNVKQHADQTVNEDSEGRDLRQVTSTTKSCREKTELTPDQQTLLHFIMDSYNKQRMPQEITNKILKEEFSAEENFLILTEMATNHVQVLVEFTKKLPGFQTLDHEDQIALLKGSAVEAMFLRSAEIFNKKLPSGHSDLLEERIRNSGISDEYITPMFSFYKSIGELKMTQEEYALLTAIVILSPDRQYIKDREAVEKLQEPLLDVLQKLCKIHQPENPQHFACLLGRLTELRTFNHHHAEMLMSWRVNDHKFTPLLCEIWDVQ
# Method in brief: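 Concentration-response titrations were fitted to the Hill equation for half-maximal inhibition and maximal response, with data normalised to 50 uM chenodeoxycholic acid and DMSO control wells. Cells: FXR-UAS-bla HEK293T, dialyzed FBS.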
# [3] = molecular target: Cytochrome P450 3A4 (Homo sapiens) (UniProt P08684); test: qHTS Assay for Activators of Cytochrome P450 3A4 (AID 885; active = well fitted activation curve with a large enough effect; note: nearly all actives have a fitted effect of over 65% in size)
# Cytochrome P450 3A4 (Homo sapiens), sequence (P08684 whole entry, looked up): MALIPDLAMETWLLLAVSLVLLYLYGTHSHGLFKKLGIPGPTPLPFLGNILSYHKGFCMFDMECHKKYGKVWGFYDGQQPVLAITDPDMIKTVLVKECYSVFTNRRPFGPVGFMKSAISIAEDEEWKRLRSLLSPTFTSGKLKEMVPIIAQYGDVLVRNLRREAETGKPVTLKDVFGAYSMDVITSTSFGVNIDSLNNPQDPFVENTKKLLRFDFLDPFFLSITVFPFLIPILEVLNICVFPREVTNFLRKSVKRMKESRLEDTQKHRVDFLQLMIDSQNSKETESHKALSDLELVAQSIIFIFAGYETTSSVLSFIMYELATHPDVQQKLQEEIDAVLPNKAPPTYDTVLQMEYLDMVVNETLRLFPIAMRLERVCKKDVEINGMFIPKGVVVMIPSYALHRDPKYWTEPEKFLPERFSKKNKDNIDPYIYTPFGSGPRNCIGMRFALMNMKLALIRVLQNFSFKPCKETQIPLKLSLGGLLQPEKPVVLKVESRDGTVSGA
# Method in brief: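 Signal was normalized against complete inhibition by 57 uM ketoconazole. The reaction used 20nM CYP3A4 with 25uM Luciferin-PPXE, 10-min compound preincubation and a 60-min NADPH-supported step at RT.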
# [4] = molecular target: Androgen receptor (Homo sapiens) (UniProt P10275); test: qHTS assay for small molecule agonists of androgen receptor signaling (AID 588515; active = well fitted curve in the direction sought with a large enough effect in the signal ratio, with a control signal flat; the % refers to the signal ratio); settings: AR-UAS-bla HEK293, beta-lactamase ratio, agonist 16 h; stronger effect = higher value
# Androgen receptor (Homo sapiens), sequence (P10275 whole entry, looked up): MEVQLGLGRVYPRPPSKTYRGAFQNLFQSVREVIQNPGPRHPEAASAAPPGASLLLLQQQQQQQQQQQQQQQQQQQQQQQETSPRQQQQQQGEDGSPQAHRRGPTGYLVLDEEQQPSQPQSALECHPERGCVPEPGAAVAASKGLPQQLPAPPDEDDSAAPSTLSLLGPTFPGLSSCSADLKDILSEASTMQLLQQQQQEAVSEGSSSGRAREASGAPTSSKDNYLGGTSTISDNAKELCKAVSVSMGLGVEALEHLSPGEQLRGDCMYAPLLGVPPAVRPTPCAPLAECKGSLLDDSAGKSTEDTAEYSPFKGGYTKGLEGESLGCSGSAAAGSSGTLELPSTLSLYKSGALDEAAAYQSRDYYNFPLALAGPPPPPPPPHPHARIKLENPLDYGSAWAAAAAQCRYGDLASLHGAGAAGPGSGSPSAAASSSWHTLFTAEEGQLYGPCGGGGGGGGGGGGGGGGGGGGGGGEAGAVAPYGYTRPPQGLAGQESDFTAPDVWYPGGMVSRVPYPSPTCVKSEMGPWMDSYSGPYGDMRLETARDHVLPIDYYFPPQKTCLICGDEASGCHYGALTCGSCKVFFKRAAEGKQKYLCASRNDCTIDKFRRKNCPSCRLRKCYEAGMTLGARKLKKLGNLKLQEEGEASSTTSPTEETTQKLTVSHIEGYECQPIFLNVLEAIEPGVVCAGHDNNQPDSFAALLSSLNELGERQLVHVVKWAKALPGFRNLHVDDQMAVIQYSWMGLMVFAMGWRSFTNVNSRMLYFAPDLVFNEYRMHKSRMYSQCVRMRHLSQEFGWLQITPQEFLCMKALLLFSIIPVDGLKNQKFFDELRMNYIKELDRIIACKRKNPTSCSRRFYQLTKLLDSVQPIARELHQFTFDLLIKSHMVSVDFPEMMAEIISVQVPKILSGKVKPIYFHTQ
# Method in brief: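 EC50 and efficacy came from Hill fits of titrations (up to 92 uM) normalized to 30 nM R1881 as 100% and DMSO as 0%. Compound exposure was 16 h at 37 C on AR-UAS-bla HEK293 cells, with a 405/460/530 nm CCF4 fluorescence read.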
smiles,measurement,setting,value
Cc1ccc([N+](=O)[O-])cc1,Potency,[1],inactive
CCOC(=O)CBr,outcome,[2],inactive
same,Potency,[1],inactive
CCOC(=O)C1OC1(C)c1ccccc1 (stereo not drawn),Potency,[1],inactive
Brc1cccc(-c2ccccc2)c1,outcome,[2],inactive
Cc1ccc(OP(=O)(Oc2ccc(C)cc2)Oc2ccc(C)cc2)cc1,Potency,[3],inactive
CCCCNC(=O)n1c(NC(=O)OC)nc2ccccc21,activation,[4],-8.05%
Cc1cccc(N)c1C,outcome,[2],inactive
ClC(Cl)(Cl)C(Cl)(Cl)Cl,Potency,[1],inactive
Clc1cccc(Cl)c1Cl,Potency,[1],inactive
Cc1cc(-c2cc(C)c(N)c(C)c2)cc(C)c1N,Potency,[3],inactive
O=[N+]([O-])c1ccccc1CCl,outcome,[2],inactive
Oc1cc(Cl)c(Cl)c(Cl)c1Cl,Potency,[3],inactive
Nc1c(Cl)cc([N+](=O)[O-])cc1Cl,activation,[4],-19.7%
same,outcome,[2],inactive
Cc1ccc(N)cc1Cl,Potency,[3],inactive
same,Potency,[1],inactive
NC1CCC(CC2CCC(N)CC2)CC1 (stereo not drawn),outcome,[2],inactive
Cl/C=C/CCl,Potency,[1],inactive
O=C(O)C(Cl)(Cl)Br,outcome,[2],inactive
CNC(=O)O/N=C/C(C)(C)S(C)=O (stereo not drawn),outcome,[2],inactive
same,Potency,[1],inactive
O=C(O)c1cc(Cl)ccc1Cl,outcome,[2],inactive
CN(C)c1ccccc1,outcome,[2],inactive
C=CCBr,outcome,[2],inactive
O=C(O)CBr,Potency,[1],inactive
Nc1ncc([N+](=O)[O-])s1,outcome,[2],inactive
Oc1c(Cl)cccc1Cl,Potency,[1],inactive
